Reference: PubChem BioAssay (NCI)
This is part of a sample that, as a whole, favours compounds with a hit. Of some 83,000 tested, about 20% had one in any assay.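 Values shown are percent growth following 48 h exposure of cells in 96-well plates to a single concentration of compound; below 10 was considered active.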 Unmarked numbers belong to inactive results. The source made the active and inactive calls.

Assays:
Assay in all cases: NCI-60 one-dose screen, 48 h (100 = growth as untreated, 0 = no growth, -100 = all killed)
Details in all cases: 10 µM unless noted
HCT-15 colon = system: HCT-15 colon
HT29 colon = system: HT29 colon
SNB-19 CNS = system: SNB-19 CNS
U251 CNS = system: U251 CNS
PC-3 prostate = system: PC-3 prostate
SK-MEL-5 melanoma = system: SK-MEL-5 melanoma
UACC-62 melanoma = system: UACC-62 melanoma
LOX IMVI melanoma = system: LOX IMVI melanoma
SK-MEL-28 melanoma = system: SK-MEL-28 melanoma
SK-MEL-2 melanoma = system: SK-MEL-2 melanoma
EKVX NSCLC = system: EKVX NSCLC
SN12C renal = system: SN12C renal
UO-31 renal = system: UO-31 renal
TK-10 renal = system: TK-10 renal
ACHN renal = system: ACHN renal
CAKI-1 renal = system: CAKI-1 renal
A498 renal = system: A498 renal
CCRF-CEM leukemia = system: CCRF-CEM leukemia
MOLT-4 leukemia = system: MOLT-4 leukemia

Compound	growth (HCT-15 colon)	growth (HT29 colon)	growth (SNB-19 CNS)	growth (U251 CNS)	growth (PC-3 prostate)	growth (SK-MEL-5 melanoma)	growth (UACC-62 melanoma)	growth (LOX IMVI melanoma)	growth (SK-MEL-28 melanoma)	growth (SK-MEL-2 melanoma)	growth (EKVX NSCLC)	growth (SN12C renal)	growth (UO-31 renal)	growth (TK-10 renal)	growth (ACHN renal)	growth (CAKI-1 renal)	growth (A498 renal)	growth (CCRF-CEM leukemia)	growth (MOLT-4 leukemia)
Nc1nc(Nc2cc(Cl)cc(Cl)c2)nn1S(=O)(=O)c1ccc2ccccc2c1	59.2%	39.8%	78%	37.5%	48.9%	86.5%	67%	60.1%	84.8%	79.2%	53.6%	43.3%	14.7%	63.5%	29.2%	64.1%	15.4%	57.9%	37.6%
CCOc1cc2c(Cl)ncnc2c(OCC)c1OCC	55.1%	78.4%	97.3%	82.6%	18.1%	77.4%	64.3%	83.1%	58.1%	52.2%	88.4%	94%	-17.7% (active)	105%	60.1%		91.1%	11.2%	21.7%
COc1ccc(Nc2[nH]n3c(=O)cc(C)nc3c2C(N)=O)c(OC)c1	102%	92.2%	96%	94.1%	99.7%	98.1%	84%	95.6%	109%	94%	101%	96.6%		88.2%	96.8%	90.2%	86.1%	101%	116%
Nc1cccc(-c2nc3sccn3c2-c2ccnc(NCCNS(=O)(=O)c3ccc(C(F)(F)F)cc3)n2)c1	47.3%	45.7%	75.4%	52.4%	51.6%	32.9%	61.6%	38.8%	82.2%	80.5%	67.2%	63%	15.8%	86.1%	33.9%	39.1%	34.1%	41.8%	45.6%
COc1ccc(C2C=C(c3ccc(OC)c(OC)c3)N=C3SC=C(C)N32)c(Br)c1 (configuration not stated)	92.8%	107%	110%	96.3%	103%	100%	106%	109%	110%	101%		108%	94.8%	107%	95%	99.9%	115%	101%	84%
Clc1cccc(-c2cc(-c3ccc4c(c3)OCCO4)[nH]n2)c1	18.7% [25 µM]	7.83% [25 µM] (active)	45.7% [25 µM]	27.4% [25 µM]	37.1% [25 µM]	5.53% [25 µM] (active)	45.4% [25 µM]	30.2% [25 µM]	56% [25 µM]	17.9% [25 µM]	24.3% [25 µM]	36.3% [25 µM]		61% [25 µM]	44.7% [25 µM]	29% [25 µM]	6.47% [25 µM] (active)	17.9% [25 µM]	25.8% [25 µM]
Fc1ccc(CNCCNc2ncnc3c2cnn3-c2ccccc2)cc1	92.4%	93.1%	94.1%	84%	86.6%	87.4%	101%	89.4%	110%	113%		89.2%	62.1%	102%	100%	87.2%	77.1%	86.9%	89.1%
COc1ccc(/C=N\NC(=O)CN2CCN(c3cc4c(cc3F)c(=O)c(C(=O)N/N=C/c3ccc(OC)c(OC)c3)cn4C3CC3)CC2)cc1OC	98%	6.97% (active)	-0.836% (active)	-16% (active)	13.3%	41.9%	-52.1% (active)	-77.7% (active)	-34.1% (active)	-24.8% (active)	55%	-8.5% (active)		65.1%	102%	88.2%	89.1%	9.85% (active)	5.8% (active)
COc1ccc(C2C=C(c3ccc(Cl)cc3)N=C3SC=C(C)N32)c(Br)c1 (configuration not stated)	25.4%	4.51% (active)	78.2%	49.7%	60.7%	48.9%	58.1%	16.7%	38.4%	68.3%		46.4%	40.7%	65.2%	53%	49.9%	90.2%	7.84% (active)	29.5%
Cc1ccc(S(=O)(=O)Nc2c(Br)cc(Br)cc2C(N)=O)cc1	103%	128%	90.2%	106%	96.3%	99.9%	98.5%	102%	100%	113%		101%	91.9%	161%	101%	103%	107%	95.1%	
COC(=O)C(Sc1ccc(Cl)cc1)C1SC(=S)N(Cc2ccccc2)C1=O (configuration not stated)	73.9%	111%	92.6%	90.3%	97.4%	101%	99.1%	74.9%	109%	96.3%		82.3%	60.2%	115%	97.6%	100%	102%	20.5%	62.1%
O=c1c2sc3ncccc3c2nnn1-c1ccccc1	96%	109%	93.6%	97.7%	98.7%	102%	105%	104%	109%	101%		98.7%	90.6%	126%	106%	93.5%	102%	90.7%	97.7%
Nc1nnc(-c2ccc3ccccc3c2O)o1	78.6%	105%	97.1%	90.4%	82.8%	94.8%	97.5%	85.3%	97.8%	97.9%		95.9%	61.5%	128%	91.7%	96.8%	103%	88.7%	75.5%
O=C(Nc1cccc(-n2cc(-c3ccncc3)c(-c3ccc(Cl)c(O)c3)n2)c1)Nc1cccc(C(F)(F)F)c1	18.2%	77.8%	32.5%	15.8%	4.28% (active)	-25.5% (active)	10.4%	23.8%	29.4%	-25.7% (active)		14.6%	24.8%	21.9%	11.2%	30.1%	17.7%	10.6%	12.5%
COc1cc(-c2nn(-c3cccc(NC(=O)Nc4cc(C(F)(F)F)cc(C(F)(F)F)c4)c3)cc2-c2ccncc2)ccc1Cl	2.59% (active)	-41.2% (active)	6.55% (active)	-81.7% (active)	-55.2% (active)	-96.1% (active)	-55.9% (active)	-91.3% (active)	-28.9% (active)	-52.1% (active)		-8.08% (active)	-29.2% (active)	-26.7% (active)	10.5%	18.5%	-14.6% (active)	-27.3% (active)	-24.5% (active)
O=S(=O)(NCCNc1nccc(-c2c(-c3ccc(F)cc3)nc3sccn23)n1)c1ccc(F)cc1	59%	52.1%	88.5%	79.8%	75.3%	70.8%	71.6%	58.3%	87.6%	76.3%		73%	42.7%	114%	52.5%	62.7%	96.8%	64.3%	73.9%
O=C(CN1CCN(c2cc3c(cc2F)c(=O)c(C(=O)N/N=C/c2ccccc2O)cn3C2CC2)CC1)N/N=C\c1ccccc1O	18.4%	39.2%	29.9%	24.8%	30.3%	-47.5% (active)	0.0993% (active)	2.01% (active)	20.7%	33.2%	23%	24.7%		43.2%	13.5%	5.22% (active)	86.1%	8.24% (active)	9.45% (active)
